# Experimental data published in PubChem BioAssay (NCATS).
# Records with an inconclusive call do not appear. The source made the active and inactive calls. Calls follow the shape of the dose curve; as a rule, active = well fitted cell-killing curve with a large enough effect; inconclusive = small, poorly fitted or top-dose-only effect; inactive = flat fitted curve, though single readings scatter.
# Assay: Quantitative highthroughput screen to assess conditional lethalithy of P12 Ichikawa cells grown in RPMI1640 with dialyzed fetal bovine serum (RPMI+ds) (AID 1963880)
# Settings: ATP luminescence, 48 h; Potency: P12-Ichikawa viability; series mostly up to 45.8 µM
# In short: (§1)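 Each medium arm—HPLM with 10% dialyzed FBS, or RPMI1640 with 5 mM glucose and 10% untreated or dialyzed FBS—was screened against an 11-point, 3-fold compound titration for 48 h at 37 °C, with CellTiter-Glo luminescence as endpoint.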
# Also: nearly all actives have a fitted effect of over 35% in size.
# Potency is read from the fitted curve at half-maximal effect.
row,Compound,Potency
1,C[C@@H](Oc1cc(-c2cnn(C3CCNCC3)c2)cnc1N)c1c(Cl)ccc(F)c1Cl,18.7 µM (active)
2,CO[C@@H]1[C@@H](O)[C@H](O)[C@@H](n2c3c(Cl)cccc3c3c4c(c5c6cccc(Cl)c6[nH]c5c32)C(=O)NC4=O)O[C@@H]1CO,0.264 µM (active)
3,NC(=O)c1cnc(N[C@@H]2CCCC[C@@H]2N)nc1Nc1cccc(-n2nccn2)c1,inactive
4,CC(C)N(CC[C@H](c1ccccc1)c1cc(CO)ccc1O)C(C)C,inactive

# Assay: Quantitative highthroughput screen to assess conditional lethalithy of P12 Ichikawa cells grown in RPMI1640 with untreated serum (RPMI+s) (AID 1963881)
# Settings: ATP luminescence, 48 h; Potency: viability; series mostly up to 45.8 µM
# In short: as §1
row,Compound,Potency
1,C[C@@H](Oc1cc(-c2cnn(C3CCNCC3)c2)cnc1N)c1c(Cl)ccc(F)c1Cl,16.6 µM (active)
2,Fc1ccc([C@@H]2CCNC[C@H]2COc2ccc3c(c2)OCO3)cc1,14.8 µM (active)
3,CC=C(C)C(=O)O[C@H]1C(C)=C[C@]23C(=O)[C@@H](C=C(CO)[C@@H](O)[C@]12O)[C@H]1[C@@H](C[C@H]3C)C1(C)C,0.0066 µM (active)
4,O=C(Nc1ccccc1)Nc1ccc(-c2ccc(C(=O)[C@H]3CCC[C@H]3C(=O)O)cc2)cc1,inactive
5,CN1CCN(CCCN2c3ccccc3Sc3ccc(Cl)cc32)CC1,8.33 µM (active)
6,CCOC(=O)N1CCN([N+]([O-])=NOc2ccc([N+](=O)[O-])cc2[N+](=O)[O-])CC1,23.5 µM (active)
7,Cc1cn2c(-c3cn[nH]c3)cnc2c(Nc2ccc(C(=O)N3CCNCC3)cc2F)n1,18.7 µM (active)
8,COc1cc([C@@H]2c3cc4c(cc3[C@@H](O[C@@H]3O[C@@H]5CO[C@@H](c6cccs6)O[C@@H]5[C@H](O)[C@@H]3O)[C@H]3COC(=O)[C@H]23)OCO4)cc(OC)c1O,0.743 µM (active)
9,CC(C)N(CC[C@H](c1ccccc1)c1cc(CO)ccc1O)C(C)C,inactive
